Screening data deposited in PubChem BioAssay by National Center for Advancing Translational Sciences (NCATS).
Rows were chosen to be rich in hits. Some 1% of all compounds tested hit in one or more screens of this group.
gsp antagonist: qHTS for Antagonists of gsp, the Etiologic Mutation Responsible for Fibrous Dysplasia/McCune-Albright Syndrome: qHTS | Potency, µM (doses to about 76.9 µM), for the others: at the top dose activity change, negative = inhibition, most hits filed as inhibitors | 0.4% of 340,000 active | AID 624288, 2012 | gsp-mutant cells, cAMP HTRF, 30 min; calls by dose curve; cell line not stated here;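 also: intracellular cAMP measured with PDE inhibitor Ro 20-1724 present during compound exposure; potency is read from the fitted curve at half-maximal effect; % is scaled to controls: 0 for no effect and ±100 for the full control effect; nearly all actives have a fitted effect of over 65% in size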
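Measurement of cellular cAMP by homogeneous time-resolved fluorescence following a 30 min compound exposure at 37C. The PDE inhibitor […] was present throughout; the assay buffer was DPBS with 0.05% BSA and 0.005% Tween 20.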
RXFP1 agonist: qHTS Assay for Agonists of the Relaxin Receptor RXFP1; HEK293T-RXFP1 cAMP TR-FRET, 30 min; response scale: percent of porcine relaxin response, buffer zero; Relaxin receptor 1 (Homo sapiens), Q9HBX9; 0.3% of 370,000 active; Potency, µM (top dose mostly 57.5 µM), for inactives: at the top dose activation, hits mostly activators; active = well fitted activation curve with a large enough effect; inconclusive = small, poorly fitted or top-dose-only effect; also: potency is read from the fitted curve at half-maximal effect; % is scaled to controls: 0 for no effect and ±100 for the full control effect; nearly all actives have a fitted effect of over 60% in size
Target sequence (Q9HBX9 whole entry, looked up): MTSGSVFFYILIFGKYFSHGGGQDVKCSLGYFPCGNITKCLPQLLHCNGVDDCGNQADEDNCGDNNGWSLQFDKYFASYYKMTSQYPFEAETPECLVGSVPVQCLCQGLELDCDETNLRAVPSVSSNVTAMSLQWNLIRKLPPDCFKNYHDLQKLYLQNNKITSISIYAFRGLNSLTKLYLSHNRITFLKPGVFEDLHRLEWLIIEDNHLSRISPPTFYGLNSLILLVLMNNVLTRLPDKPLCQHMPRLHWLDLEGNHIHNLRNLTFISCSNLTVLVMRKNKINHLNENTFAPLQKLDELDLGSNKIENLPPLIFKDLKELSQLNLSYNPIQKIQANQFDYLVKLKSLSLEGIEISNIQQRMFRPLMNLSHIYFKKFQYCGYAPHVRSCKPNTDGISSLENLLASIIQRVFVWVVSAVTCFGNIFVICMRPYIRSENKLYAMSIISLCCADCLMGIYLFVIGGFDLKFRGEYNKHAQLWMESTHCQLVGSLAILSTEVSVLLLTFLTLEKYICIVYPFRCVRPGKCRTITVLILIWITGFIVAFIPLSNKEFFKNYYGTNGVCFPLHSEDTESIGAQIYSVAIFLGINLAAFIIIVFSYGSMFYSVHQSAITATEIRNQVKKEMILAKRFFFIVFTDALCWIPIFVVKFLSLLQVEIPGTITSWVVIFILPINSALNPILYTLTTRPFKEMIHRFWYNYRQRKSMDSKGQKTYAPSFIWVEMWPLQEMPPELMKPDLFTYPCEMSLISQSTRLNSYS
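HEK293T cells stably expressing RXFP1 were pretreated with the PDE4 inhibitor Ro 20174, exposed to compounds for 30 min at 37C, lysed, and cAMP was read by TR-FRET. Data normalized to buffer (basal) and 29 nM porcine relaxin (100%).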
RXFP1 antag: qHTS Assay for Antagonists of the Relaxin Receptor RXFP1 | Relaxin receptor 1 (Homo sapiens), Q9HBX9 | HEK293-RXFP1, relaxin-stimulated cAMP HTRF, 30 min; hits give low values | activity change, negative = inhibition, % at 57.5 µM | 0.59% of 350,000 active;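 active = activity change of -60% or lower, but not beyond a set lower limit; inconclusive = change between -60% and -40%, or beyond the set limit; inactive = change above -40%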; also: % is scaled to controls: 0 for no effect and ±100 for the full control effect
gsp ag: qHTS for Agonist of gsp, the Etiologic Mutation Responsible for Fibrous Dysplasia/McCune-Albright Syndrome: qHTS. gsp mutant cells, cAMP HTRF, 30 min. Potency, µM (highest dose often 76.9 µM), for inactives: top-dose activation (cAMP increase), most hits filed as activators. 0.13% of 340,000 active. AID 624287, 2012; active = well fitted activation curve with a large enough effect; inconclusive = small, poorly fitted or top-dose-only effect, or another doubt; inactive = no such curve, though single readings can be large or run the other way; cell line not stated here;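 also: phosphodiesterase inhibitor Ro 20-1724 added with compounds to block cAMP breakdown; potency is read from the fitted curve at half-maximal effect; nearly all actives have a fitted effect of over 60% in size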
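Cells stably selected in G418 were plated at 2000/well, grown 16-24 hr, then given compounds in DMSO with the PDE inhibitor […] (300 uM solution added) for 30 min at 37C; cAMP was read by HTRF.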
TSHR antag: Antagonists of the Thyroid Stimulating Hormone Receptor: HTS campaign; Thyrotropin receptor (Homo sapiens), P16473; TSHR-expressing cells, TSH-stimulated cAMP HTRF, 2 h; hits give low values; activity change, negative = inhibition, % at 11.5 µM; 0.2% of 330,000 active;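 active = activity change below a set negative limit, meaning inhibition stronger than a set level, cut at about -70% in these data; inconclusive = activity change between two set negative limits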; also: % is scaled to controls: 0 for no effect and ±100 for the full control effect
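Freshly harvested TSHR cells receive pin-tooled compound, then EC80 TSH at 4nM final. After 2 hours at 37 deg C, antibody in lysis buffer and cAMP-d2 are added; 30 minutes at ambient temperature precede the HTRF read.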
The depositor's hits bear a star; ? = inconclusive; . = not tested or not shown; ! = a repeat was not active; [ ] = remark or other dose.

SMILES	gsp antagonist	RXFP1 agonist	RXFP1 antag	gsp ag	TSHR antag
COc1ccc(OC)c(CCNCc2c(C(=O)O)c(C)n(Cc3ccc(F)cc3Cl)c2C)c1	.	0%	-63*	.	.
COCCOCCO	.	.	-11	.	.
C[C@H]1O[C@@H](OC2CC[C@]3(C=O)[C@H]4CC[C@]5(C)[C@@H](C6=CC(=O)OC6)CC[C@]5(O)[C@@H]4CC[C@]3(O)C2)CC2OC(C)(C)OC21 (some centres undefined)	-6%	-1%	-5	21%	-74*
Cc1cc2c(C(C)C)c(O)c(O)c(C=O)c2c(O)c1-c1c(C)cc2c(C(C)C)c(O)c(O)c(C=O)c2c1O	.	1%	?	.	-80*!
O=C(Nc1ccc(Oc2ccc(Cl)cc2)c(Cl)c1)c1cc(I)cc(I)c1O	?	2%	-92*	.	-94*
O=[N+]([O-])c1ccc(Sc2nc3ccccc3o2)c([N+](=O)[O-])c1	13%	-1%	11	?	-71*
COc1ccc(C(c2ccc(OC)cc2)C(Cl)(Cl)Cl)cc1	-22%	1%	-93*	.	-38
Cc1ccc(N2C(=O)NC(=O)/C(=C/C=C/c3ccco3)C2=O)cc1	-9%	1%	-62*	14%	-8
O=C(N[C@@H]1N=C(c2ccccc2F)c2cccc3c2N(CC3)C1=O)c1cc2ccccc2[nH]1	.	.	-34	.	.
COc1ccc(-n2c(O)c(/C=C3\C=Nc4ccc(Br)cc43)c(=O)[nH]c2=O)c(OC)c1	-18%	-3%	-71*	?	-1
CCC(=O)C(CCN(C)C)(c1ccccc1)c1ccccc1	.	.	9	.	.
O=C(O)c1cccc2c1NC(c1cccc([N+](=O)[O-])c1)C1CC(Sc3ccccc3[N+](=O)[O-])C(Cl)C21 (centres undefined)	?	2%	-4	-16%	-27
CN(C)CCc1c[nH]c2ccccc12	.	.	6	.	.
CC(Cc1ccccc1)NCCn1cnc2c1c(=O)n(C)c(=O)n2C (centres undefined)	.	.	20	.	.
CN1C2CCC(C)(C)C1CC(OC(=O)C(O)(c1cccs1)c1cccs1)C2 (centres undefined)	.	.	6	.	.
O=[N+]([O-])c1ccc(C[n+]2c(-c3ccccc3)cc(-c3ccccc3)cc2-c2ccccc2)cc1	0%	-1%	.	-50%	5
C[C@@H]1CNC(=O)c2c(C(=O)Nc3ccc(CNC(=O)OC(C)(C)C)cc3)ncn21	.	.	10	?	.
CC(C)n1c(N2CCN(S(=O)(=O)c3cccc([N+](=O)[O-])c3)CC2)nc2ccccc21	-14%	0%	2	-11%	-12
CCc1ccc(C2CCNCC2)cc1	.	.	-6	.	.
c1ccc(-c2cc(-c3ccccc3)[n+](-c3ccccc3)c(-c3ccccc3)c2)cc1	50µM*	7%	?	-5%[15.4 µM]	-78*
Cc1cccc(C2=NCC(=O)N(CC(=O)NCc3ccco3)c3sc4c(c32)CCCC4)c1	?	-1%	-69*	-46%	14
CCCCN=C[C@]12CCC(O)CC1(O)CCC1[C@@H]2CC[C@]2(C)[C@H](C3C=CC(=O)O3)CCC12O (some centres undefined)	6%	2%	-20	-12%	-70*
Cc1nc2ccccc2c(=O)n1/N=C/c1cc(Br)cc(Br)c1O	?	.	-79*	-1%	.
Cc1nc2ccccc2c(=O)n1-c1ccccc1Cl	.	.	8	.	.
Cn1c(O)c(N=Nc2cccc(S(=O)(=O)N3CCOCC3)c2)c(=O)n(C)c1=O	30%	10µM*	4	?	33
SMILES	gsp antagonist	RXFP1 agonist	RXFP1 antag	gsp ag	TSHR antag
C=CCc1cc(C=C2C(=O)N(C)C(=O)N(C)C2=O)cc(OCC)c1OCc1ccccc1	-12%	2%	-77*	-19%	-10
COc1cccc(C(=O)CCN[C@@H](C)[C@H](O)c2ccccc2)c1	.	.	20	.	.
O=C(COc1ccc(S(=O)(=O)N2CCCCC2)cc1)N1CCN(Cc2ccccc2)CC1	-16%	2%	5	32µM*	-16
O=C(O)CNC1c2ccccc2CSc2ccccc21 (centres undefined)	-11%	.	-63*	10%	.
O=C(Nc1ccc(Br)cc1)c1cc(Br)cc(Br)c1O	.	.	-81*	.	.
Cc1ccc(OCC(=O)N2CCN(CCc3ccncc3)CC2)cc1	.	-3%	6	.	.
CN1CCC(N(Cc2ccccc2)c2ccccc2)CC1	.	.	-7	.	.
O=C(c1ccc2c3c(cccc13)CC2)C1CCCN(CC2CC2)C1 (centres undefined)	14%	4%	-63*	5%[15.4 µM]	12
COc1cc(C(C)=O)ccc1OC(=O)N(C)c1ccccc1	-8%	-1%	2	2%	-122*
CC1(C)OC(c2ccccc2)=C/C(=C/C=C2C(=O)NC(=S)NC2=O)O1	2%	8%	-4	-1%	-5
CCN(CC)c1ccc(/C=C2\C(=O)NC(=O)N(Cc3ccco3)C2=O)cc1	-21%	7%	-66*	-37%	1
COc1ccc2[nH]c(C)c(CCNCc3cc(OC)c(OC)c(OC)c3)c2c1	-32%	-4%	-3	24%[15.4 µM]	16
CCN(CC1CCCN(CCc2cccc(OC)c2)C1)C(=O)c1ccc(COC)o1 (centres undefined)	-1%	3%	4	7%	14
C=C1C(O)[C@@H]2O[C@]3(CC[C@H](/C=C/C(C)[C@@H]4CC(C)=CC5(O[C@H](C[C@@](C)(O)C(=O)O)CCC5O)O4)O3)CC[C@H]2O[C@@H]1C(O)CC(C)[C@H]1OC2(CCCCO2)CCC1C (some centres undefined)	?	.	.	.	-78*
Cn1cccc1/C=C1/C(=O)NC(=S)N(Cc2ccc(F)cc2)C1=O	-25%	6%	-69*	-5%[15.4 µM]	-10
CC(=O)OCC1=C(C(=O)O)N2C(=O)[C@@H](N)[C@H]2SC1	.	.	5	.	.
O=C1NC(=O)N(Cc2ccc(F)cc2)C(=O)/C1=C\C=C\c1ccco1	6%	1%	-70*	27%	-15
C[C@]12CC[C@H]3[C@@H](CC[C@]4(O)C[C@@H](O)CC[C@]34C=O)[C@@]1(O)CC[C@@H]2C1=CC(=O)OC1	-3%	0%	.	.	-72*
CC(C)c1ccc(N2C(=O)NC(=O)/C(=C/C=C/c3ccco3)C2=O)cc1	-7%	0%	-80*	7%	0
CSc1ccc(CN2CCN(C(=O)COc3ccc(C)cc3)CC2)cc1	0%	2%	-12	3.2µM*	-8
CC12CCC3C(CCC4(O)CC(O)CCC34C=O)C1(O)CCC2C1=CC(=O)OC1 (centres undefined)	-1%	.	-13	?	.
